The whole screen tested about 48,000 compounds, of which about 13,000 (27%) showed an effect of 50% or more. The list shows a part of the results.

For the experiment, the system named is Wolbachia pipientis. Kind of experiment: Anti-Wolbachia Cell-Based Screen. It counts as functional. Details: scale not given: in the data most compounds retested in dose-response had high values. Particulars: 5 µM.
Consider `Cc1cc(=O)n(C)cc1NC(=O)CC1CCC1`, for which the “Percent Effect” value is on record as -11.35%.
For `CC(c1ccccc1Cl)N(C(=O)CSCC(N)=O)C1CC1` (configuration not stated) the value was -12.69%; for `Cc1nc(CNC2CCN(Cc3ccccc3)C2)sc1C` (configuration not stated), -5.508%.
Turning to `CCN(CC)C(=O)N1CCOCC1c1c(C)nn(C)c1C` (configuration not stated), the “Percent Effect” value is on record as 7.192%.
In the case of `CCOC(=O)N1CCN(c2nc(NC3CC3)c3ccccc3n2)CC1.Cl`, the “Percent Effect” value turned out to be 12.46%.
The same measure for `Cc1ncsc1CN1CC(C)(C2CC2)CC1=O` (configuration not stated): -4.839%.
The same measure for `CNC(=O)[C@@H](c1ccccc1OC)N1CCC[C@H]1C(=O)N1CCC1.Cl`: -2.79%.
As for `COc1ccc(CN2C[C@@H]3CN(Cc4ccncc4)C[C@@H]3C2=O)cc1.O=C(O)C(F)(F)F.O=C(O)C(F)(F)F`, the “Percent Effect” value was -12.53%.
For `O=S(=O)(NCc1ccccc1Cn1cncn1)C1CCCC1` the value was 4.456%; for `CC(C)c1ccc(CS(=O)(=O)Cc2nc(N)nc(N(C)C)n2)cc1`, -6.914%.
With `Cc1cc(C(=O)OCC2CCCN2C(N)=O)c(C)o1` (configuration not stated), the “Percent Effect” value is recorded as -25.43%.
For the compound `Cc1noc(CN(C)C(=O)c2n[nH]c(N)c2-c2ccccc2)n1`, the “Percent Effect” value turned out to be 101.7%.
The same measure for `Cc1nc(CN2CCC3(CCN(c4cnn(C)c4)C3=O)C2)cs1.O=C(O)C(F)(F)F` (configuration not stated): 109%; for `CCc1noc(CC)c1CC(=O)N1CCN(C(=O)C2CCCC2)CC1`: -21.61%; for `N#Cc1ccccc1CN1C[C@H]2CC[C@@H]1CN(C(=O)c1cccnc1)C2`: -5.944%.
For `Cc1cnc(C(=O)N2CCC3(CC2)C(=O)NCCN3CC(C)C)cn1` the value was 4.389%; for `COc1ccccc1CNC(Cn1cncn1)c1ccccc1` (configuration not stated), -4.346%.
In the case of `Cc1nc(COCC2CN(C(N)=O)Cc3nccn3C2)cs1.O=C(O)C(F)(F)F` (configuration not stated), the “Percent Effect” value was 114.2%.
The same measure for `Cn1cccc1C(=O)NCc1cn2c(n1)CN(S(=O)(=O)C1CC1)CC2`: -2.289%; for `OCC1CCCCN1CCn1ccnc1-c1nc2ccccc2[nH]1` (configuration not stated): 1.292%; for `O=C(O)C(F)(F)F.O=C(O)C(F)(F)F.O=c1ccc2c(n1Cc1cccnc1)CCN(Cc1ccoc1)CC2`: 110%.
For `Cc1nnc(C(C)N2CCCN(Cc3ccc(F)cc3)CC2)o1` (configuration not stated) the value was 92.55%; for `O=C1CC(c2ccncc2)C2(CCN(CCO)CC2)N1` (configuration not stated), -11.83%; for `CCCSc1ncc(Cl)c(C(=O)NC(CCSC)C(=O)O)n1` (configuration not stated), 125.3%.
The same measure for `CN(C)C1CCN(C(=O)NCc2ccccc2Cn2cncn2)CC1`: -21.25%; for `CC(C)(C)c1cnc(CN2CCCC2Cn2cccn2)o1` (configuration not stated): 3.93%; for `N#Cc1ccc(SCCC(=O)N(Cc2cccnc2)C2CC2)cc1`: -7.889%.
`CC(C)c1n[nH]c(C(=O)Nc2ccccn2)c1Br`: the “Percent Effect” value came out at 113.3%.
The same measure for `CCS(=O)(=O)Nc1ccc2c(c1)OCC(C)(C)C(=O)N2C`: 121.3%; for `Cc1nsc(NC(=O)N2CCCC2C)n1` (configuration not stated): -6.715%; for `CN1CCCN(C(=O)c2cccc(S(=O)(=O)NCC3(C)COC3)c2)CC1`: -12.18%.
For `COCC(=O)N1C[C@H]2CC[C@@]3(N=C(c4ccccc4)NC3=O)[C@H]2C1` the value was -3.823%; for `Cc1[nH]/c(=N\C(=O)c2csc(NC3CC3)n2)sc1C`, 5.659%.
For `COCC(=O)N1CCN(C(=O)C2CCCCC2)[C@@H](C(=O)OC)C1` the value was -2.41%.
As for `COc1cc(OC)c(CNC(=O)NCc2ccc(C#N)cc2)c(OC)c1`, the “Percent Effect” value is 1.359%.
Take `CCC[C@H]1CN(c2nccc(OC)n2)C[C@@H]1NS(=O)(=O)N(C)C`: the “Percent Effect” value is 12.34%.
For the compound `CSc1ncccc1C(=O)Nc1ccc(Cn2ccccc2=O)cc1`, the “Percent Effect” value was 85.69%.
The same measure for `CN(C)C(=O)[C@H]1CO[C@H]2CCN(c3ncc(F)cn3)C[C@H]2C1.O=C(O)C(F)(F)F`: 120.2%.
For `O=C1NC[C@@]2(C(=O)O)CN(Cc3cccc(C(F)(F)F)c3)C[C@@H]12` the value was -16.76%; for `NC(=O)COc1cccc(CN2CCCC2c2ccc[nH]2)c1` (configuration not stated), 11.28%; for `CC(=O)N(c1ccc(F)cc1)c1nc(CN2CCCC2C(C)C)cs1` (configuration not stated), -4.339%.
The same measure for `CN(Cc1nnc(C2CC2)o1)C1CCN(CCCc2cnn(C)c2)C1` (configuration not stated): 3.532%; for `Cc1nsc(N2CCN(CC(=O)NCc3ccc(F)cc3)CC2)n1`: -5.243%.
As for `Cc1cc(CS(=O)(=O)NCC2CCCCC2)on1`, the “Percent Effect” value is -6.001%.
`Cc1cnc(N2Cc3nccn3CC(Cn3ncccc3=O)C2)nc1.O=C(O)C(F)(F)F` (configuration not stated): the “Percent Effect” value amounted to 104.6%.
On to `CN1CC2(CCCN(CCOCc3ccccc3)C2)OC1=O` (configuration not stated), for which the “Percent Effect” value is 96.52%.
The same measure for `CCN1Cc2ccccc2CC2(CCN(CC3CCC3)CC2)C1=O`: 112.5%; for `COc1ncccc1C(=O)N(C)Cc1nc(-c2ccccn2)no1`: 0.08907%.
On to `Cc1ncc(C(=O)N2CCCC(Cc3nccs3)C2)cn1` (configuration not stated), for which the “Percent Effect” value stood at 96.26%.
The same measure for `CC(C)=CCCC(C)CN1CCC(n2cc(C(=O)NCCO)nn2)CC1` (configuration not stated): -5.673%.
In the case of `COc1ccccc1C(C(=O)O)N1CCCN(C2CCCC2)CC1` (configuration not stated), the “Percent Effect” value is recorded as -24.96%.
The same measure for `Cn1cc(CN2CCO[C@H]3CN(Cc4ccco4)C[C@H]32)cn1`: -13.96%.
As for `O=C(c1cccnc1)N1CCN(c2ccnc3ccsc23)CC1`, the “Percent Effect” value stood at -5.057%.
As for `Cc1occc1C(=O)N1C[C@@H]2CCCO[C@@H]2[C@H](NS(C)(=O)=O)C1`, the “Percent Effect” value was found to be 108.4%.
Take `O=c1c2cnc(N3CCCCC3)nc2ccn1-c1ccccc1F`: the “Percent Effect” value was found to be 37.48%.
For `CC(=O)N1CCC2(CC1)CC(NC(=O)N(C)C)c1cc(C)ccc12` (configuration not stated), the “Percent Effect” value was determined as 112.2%.
The same measure for `CS(=O)(=O)N1CCCC(c2nc(-c3ccccc3)c[nH]2)C1` (configuration not stated): -2.942%; for `CC(=O)N1CCN(Cc2c(C)sc3ccccc23)CC(O)C1` (configuration not stated): -5.1%.
For `CN1C(=O)C(C)(C)COc2ccc(NS(=O)(=O)Cc3ccccc3)cc21` the value was 99.35%; for `FC(F)(F)c1cccc(N2CCC(NCc3cccnc3)CC2)c1`, 10.28%.
For `CCS(=O)(=O)N1C[C@@H](Oc2ccccn2)[C@H]2OCCC[C@H]21.O=C(O)C(F)(F)F` the value was -45.01%.
With `CCCC(C)(C)NC(=O)c1ccc(CC2CC(=O)NC2=O)cc1` (configuration not stated), the “Percent Effect” value is recorded as -6.168%.
For `N#Cc1ccc(N2CCN(c3ncccn3)CC2)c(C(F)(F)F)c1` the value was 0.2646%.
The same measure for `Cc1c(C(=O)NC2CCCOC2)nnn1-c1ccc(Cl)cc1F` (configuration not stated): -27.09%; for `O=C(CC1CCN(CCc2ccccc2)CC1)N1CCCOCC1`: 161.2%.
For `Cc1ccc(S(=O)(=O)NC[C@H]2OC[C@@H](NCc3cccnc3)[C@@H]2O)cc1` the value was -9.264%.
For the compound `Cc1cnc(C(=O)N2CCCC(n3ccnc3C)C2)cn1` (configuration not stated), the “Percent Effect” value is 4.379%.
In the case of `CN(C)c1nccc(C2CN(S(C)(=O)=O)C2)n1`, the “Percent Effect” value worked out at 62.66%.
Consider `CC(NC(=O)Cn1cccnc1=O)c1ccc(OC(F)(F)F)cc1` (configuration not stated), for which the “Percent Effect” value is 5.256%.
The same measure for `NC(=O)c1cc2c(nc1-c1ccc3c(c1)CCO3)CCC2`: 1.16%.
Regarding `C[C@@H]1CN(c2nc(O)cc(Cc3ccccc3F)n2)C[C@H](C)O1`, the “Percent Effect” value turned out to be 156.7%.
Turning to `CCc1ccccc1OC1CN(C(=O)c2ccnc(OC)c2)C1`, the “Percent Effect” value is -7.047%.
For `Cc1ccc(-c2csc3c(=O)[nH]c(N4CCCC(C(=O)O)C4)nc23)cc1` (configuration not stated) the value was 13.24%.
The same measure for `Cc1cc(C)cc(C(C)NCc2nnc(C)s2)c1` (configuration not stated): -26.09%; for `O=C1CN(C(=O)c2nnn(-c3ccc(C(F)(F)F)cc3)n2)CCN1`: 7.084%; for `C[C@@H]1CN(C(=O)C2(Cn3cccn3)CC2)CC[C@@]1(O)C1CCOCC1`: 103.7%.
In the case of `Cc1ccc(S(=O)(=O)N(C)CC(C)O)c(F)c1` (configuration not stated), the “Percent Effect” value was 4.809%.
Regarding `COCCN1CCC2(CC1)CC(c1ccccc1)C(=O)N2C` (configuration not stated), the “Percent Effect” value is listed as -11.58%.
For `CN(CCC#N)C(=O)CN1CCCC1c1ccsc1` (configuration not stated) the value was 1.248%.
The same measure for `Cc1cc2c(cc1C)C(NC1CC1)CCCO2` (configuration not stated): -4.167%; for `CCOCCN1CCN(Cc2nnc(-c3occc3C)o2)CC1CC` (configuration not stated): 4.766%.
For `C[C@@H]1CN(S(=O)(=O)c2ccc(F)cc2F)C[C@]1(C)O` the value was 4.198%.
Regarding `CC(C)C(=O)N1CCCC2(CCCN2CC2CCCC2)C1.O=C(O)C(F)(F)F` (configuration not stated), the “Percent Effect” value is listed as 4.18%.
For `CC(=O)N1CCC2(CC1)CN(C(=O)c1ccc3c(c1)OCO3)C2` the value was -7.452%; for `CS(=O)(=O)Cc1nc(CNc2c(F)cc(F)cc2F)cs1`, 22.22%; for `CN1CCN(C(=O)[C@@H]2CN(C)C[C@]23COc2ccc(F)cc2C3=O)CC1`, 67.23%.
As for `COCC(=O)N(CCC(=O)OC)CC1CCCO1` (configuration not stated), the “Percent Effect” value is recorded as -0.04842%.
Consider `O=C(NCCCn1ccnc1)NCC(c1ccco1)N1CCCCC1` (configuration not stated), for which the “Percent Effect” value is reported as 152.2%.
For `Cn1ncc2ccc(C3CCCN(Cc4ccsc4)C3)nc21` (configuration not stated) the value was 178.8%; for `CS(=O)(=O)Cc1ccc(Cl)cc1NCc1ccccc1F`, -2.816%; for `COCC1CN(Cc2ccc(C)o2)Cc2cn(C)nc21.O=C(O)C(F)(F)F.O=C(O)C(F)(F)F` (configuration not stated), -19.49%.
For `CCc1cc(N2CCN(c3ccc(Cl)cn3)CC2)n2nccc2n1` the value was 4.069%; for `CCC(=O)N1CCN(Cc2cc(-c3ccncc3)nn2C)CC1`, -2.828%; for `c1cc(-c2nnn3c2COC(CNCC2CCOCC2)C3)ccn1` (configuration not stated), -54.53%.
Regarding `Cc1nc(C(=O)NCc2ccccn2)cc(C2CCCN2)n1` (configuration not stated), the “Percent Effect” value amounted to 186.5%.
For `CN1CCC(c2cccc(-c3ccc(C(=O)O)cc3)n2)CC1` the value was 143.4%; for `CC(c1ccco1)n1cc(-c2cc(CN3CCCC3)cs2)nn1` (configuration not stated), 21.85%.
Consider `COc1ccc(CN2C[C@@H](OCc3csc(C)n3)[C@H]3COC[C@H]32)cc1.O=C(O)C(F)(F)F`, for which the “Percent Effect” value is -4.618%.
On to `COCCNC(=O)N1CCN(C(C)C(=O)NC(C)C)CC1` (configuration not stated), for which the “Percent Effect” value stood at 2.251%.
Turning to `COc1ccc(Cl)cc1C(C(=O)O)N(C)Cc1ccon1` (configuration not stated), the “Percent Effect” value was -2.698%.
In the case of `Cc1ccc(C)c2c(O)cc(CN[C@H]3CCCCNC3=O)nc12`, the “Percent Effect” value is listed as -6.417%.
For `CN(C)c1ncc(I)c(C2CCCN2C)n1.Cl` (configuration not stated) the value was 88.04%.
In the case of `Cc1cc(NC(=O)CN2CCn3c(nnc3C3CC3)C2)no1`, the “Percent Effect” value is reported as -12.55%.
Turning to `Cc1nc([C@@H]2C[C@H]3CN(Cc4ccc5c(c4)OCO5)C[C@H]3O2)no1`, the “Percent Effect” value is recorded as -16.45%.
On to `Cc1cnn(CC2CCCN2C(=O)c2ccc3[nH]nnc3c2)c1` (configuration not stated), for which the “Percent Effect” value is 0.8571%.
Turning to `CN1CCN(Cc2cn3c(n2)CN(C(=O)c2ccco2)CC3)CC1`, the “Percent Effect” value was -12.05%.
For `CCOc1ccc([C@@H]2N[C@H](c3nccs3)Cc3ccsc32)cc1OC` the value was 113.5%.
